According to the supplement of paper PMC10338343:
± gives the standard deviation.

Assays:
[1] = test system: MILI (PIWIL2) piRISC loaded with piRNA #1 (26 nt); test: pre-steady-state target cleavage rate (min^-1); guide: piRNA #1 5'p-UGAGGUAGUAGGUUGUAUAGUAUCCA; higher = faster piRNA-guided slicing of the target; conditions: auxiliary factor: 500 nM mouse GTSF1
Method in brief: (§1)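 Cleave-'n-Seq used a transcribed, DNA-blocked target RNA library at 0.1 nM and active affinity-purified piRISC with one synthetic guide at 1 nM, with or without 500 nM GTSF1 partner protein, in HEPES–potassium acetate buffer at 33 °C for 0–8 or 0–960 min. Uncleaved targets were sequenced and normalised to depth and to weakly complementary targets, and three trials were pooled with k3 capped at 0.0001 min^-1. The pre-steady-state cleavage rate was estimated by a burst-and-steady-state fit.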

[2] = test system: EfPiwi piRISC loaded with piRNA #1 (26 nt); test: pre-steady-state target cleavage rate (min^-1); auxiliary factor: 500 nM Ephydatia muelleri Gtsf1; guide: piRNA #1 5'p-UGAGGUAGUAGGUUGUAUAGUAUCCA; MIWI and MILI are mouse PIWI proteins and EfPiwi is from a freshwater sponge; tags in brackets are library labels; higher = faster piRNA-guided slicing of the target
Method in brief: as §1

Sequence	pre-steady-state target cleavage rate [1]	pre-steady-state target cleavage rate [2]
GGAGAGGAUACUAUACUACCUACUACCUGA	0.0973 ± 0.013	0.00353 ± 0.002
GGAGACGAUACUUUACAACCUACUACGUCA	0.0766 ± 0.011	0.00279 ± 0.0019
GGAGACGAUACUAUACAACCUACUAGCACA	0.00848 ± 0.0055	0.00326 ± 0.0016
GGAGACGAUACUAUACAAGCUACUUCCUCA	0.167 ± 0.016	0.00404 ± 0.0021
GGAGACCUUUCAAUACAACCUACUACCUCA	0.0649 ± 0.017	0.00501 ± 0.0042
GGAGACGGAUACUAUACAACCUACUACCUCA	0.234 ± 0.018	0.221 ± 0.062
GGAGAGGAUAACUAUACAACCUACUACCUCA	0.0525 ± 0.0054	0.104 ± 0.039
GGAGAGCAUACUAUACAACCUACUACCUCA	0.188 ± 0.015	0.0285 ± 0.012
GGAGACGAUACUAAACAACCUUCUACCUCA	0.00978 ± 0.003	0.00427 ± 0.004
GGAGACGAUACUAUACAACCUACUAUCUCA	0.149 ± 0.014	0.00856 ± 0.0034
GGAGACCUAACUAUACAACCUACUAUCUCA	0.0721 ± 0.017	0.0057 ± 0.003
GGAGACCAUACUAUACAUCCUACUAGCUCA	0.152 ± 0.024	0.00265 ± 0.0024
GGAGACCAGACUAUACAACCUACUACCUCA	0.193 ± 0.06	0.00856 ± 0.0055
GGAGACCUUUCUAUACAACCUAGUACCUCA	0.0267 ± 0.0078	0.00465 ± 0.0038
GGAGAGGAUACUUUACAACGUACUACCUCA	0.018 ± 0.0029	0.00409 ± 0.0016
GGAGACGAUACUAUACAGCCUACUACCUCA	0.16 ± 0.015	0.0104 ± 0.0039
GGAGACGAUACUAUACAACCUACUACCUCC [g2:g24:cont:t1C]	0.182 ± 0.014	0.0508 ± 0.017
GGAGACCUUCACUAUACAACCUACUACCUCA	0.107 ± 0.017	0.00775 ± 0.0054
GGAGUGGAUACUAUACAACCUUCAACCUCA	0.00344 ± 0.0019	0.00298 ± 0.0018
GGAGACCAUACUAUACAACCUACAACCUCA	0.189 ± 0.024	0.00489 ± 0.0019
GGAGACGAUACUAUAGAACCUACUAGCUCA	0.0159 ± 0.0077	0.00419 ± 0.0018
GGAGACCUUACUAUACAACCUACUAGGAGA [g6:g22:cont:t1A]	0.00747 ± 0.0032	0.00279 ± 0.0024
GGAGACGACACUAUACAACCUACUACCUCA	0.214 ± 0.025	0.114 ± 0.038
GGAGUGGAUACUAUUCAACCUUCUACCUCA	0.00907 ± 0.0019	0.00433 ± 0.0025
GGAGUGGAUAGAAUACAACCUACUACCUCA	0.156 ± 0.014	0.0062 ± 0.0044

Sequence	pre-steady-state target cleavage rate [1]	pre-steady-state target cleavage rate [2]
GGAGACCUAUCUAUAACAACCUACUACCUCA	0.0615 ± 0.012	0.00453 ± 0.0037
GGAGACCUAUCGAUACAACCUACUACCUCA	0.0869 ± 0.014	0.0102 ± 0.0056
GGAGACGAUACUAUACAACCUACGACCUCA	0.146 ± 0.019	0.00449 ± 0.0018
GGAGACCUUACUAUGCAACCUACUACCUCA	0.158 ± 0.011	0.0061 ± 0.0032
GGAGACGAUACUAUACAACCUACUACCAUCA	0.134 ± 0.013	0.00489 ± 0.002
GGAGACGAUACUAUACUACCUAGUACCUCA	0.0742 ± 0.015	0.00268 ± 0.0016
GGAGACGAUACUAUACAAGCUACUACCUGA	0.202 ± 0.022	0.00333 ± 0.0015
GGAGACGAAACUAUACAAGCUACUACCUCA	0.242 ± 0.02	0.00338 ± 0.0017
GGAGAGGAUACUAAACAACCUAGUACCUCA	0.00823 ± 0.004	0.00257 ± 0.002
GGAGACGAUACUAUUCAACCUACUACCUGA	0.105 ± 0.017	0.00421 ± 0.0019
GGAGUAGAUACUAUACAACCUACUACCUCA	0.186 ± 0.0093	0.158 ± 0.057
GGAGACGAUACUAUACAAGCAACUACCUCA	0.00923 ± 0.0026	0.0046 ± 0.003
GGAGAGGAUACUAUACAACCUACUACGCUCA	0.0912 ± 0.013	0.00523 ± 0.0019
GGAGACGAUACUAUACAUCCUACUACGUCA	0.213 ± 0.033	0.00318 ± 0.0012
GGAGUGCAUACUAUACAACCUACUAGCUCA	0.0656 ± 0.0098	0.00282 ± 0.0024
GGAGAGGAUACUUUACAACCAACUACCUCA	0.00433 ± 0.0019	0.00291 ± 0.0016
GGAGACCUAUCUAUGCAACCUACUACCUCA	0.122 ± 0.014	0.00656 ± 0.0037
GGAGACCUAACUAUACAACCUAUUACCUCA	0.0965 ± 0.018	0.00738 ± 0.0043
GGAGUGGAUACUAUACAACCUACUACCUUA	0.112 ± 0.011	0.276 ± 0.095
GGAGACCAUUCUAUACAACCUACUAGCUCA	0.0909 ± 0.015	0.00323 ± 0.0026
GGAGAGGACACUAUACAACCUACUACCUCA	0.185 ± 0.016	0.0224 ± 0.0085
GGAGACCUUACUAUACAACCUACUACCUGA	0.117 ± 0.016	0.00415 ± 0.0019
GGAGACCUAACUAUACAACCUACUACGAGA	0.0403 ± 0.019	0.00515 ± 0.0032
GGAGUGGAUUCUAUACAACCUAGUACCUCA	0.0634 ± 0.011	0.00168 ± 0.0013
GGAGUGGAUACUAAACAACCUACAACCUCA	0.0728 ± 0.009	0.00162 ± 0.0015

Sequence	pre-steady-state target cleavage rate [1]	pre-steady-state target cleavage rate [2]
GGAGAGGAUACAAUACAACCUACUAGCUCA	0.068 ± 0.011	0.00253 ± 0.0018
GGAGACGAUACUAUACAACGUACUUCCUCA	0.0234 ± 0.0059	0.00359 ± 0.0013
GGAGACCUAACUUUACAACCUACUACCUCA	0.109 ± 0.025	0.00631 ± 0.0034
GGAGACGAUACUAUACAACCUACUAUCCUCA	0.193 ± 0.024	0.0049 ± 0.0014
GGAGACCUUACUAAACAACCUACUACCUCA	0.112 ± 0.012	0.00463 ± 0.0036
GGAGUGGAUACUUAUACAACCUACUACCUCA	0.133 ± 0.0093	0.093 ± 0.034
GGAGAGGAUACCAUACAACCUACUACCUCA	0.167 ± 0.021	0.0957 ± 0.032
GGAGACCAUACUAUACAACCUACUACUCA	0.204 ± 0.026	0.00387 ± 0.0024
GGAGAGGAUACUAUACUACCUACUUCCUCA	0.0617 ± 0.016	0.00269 ± 0.002
GGAGACCAUACUAGACAACCUACUACCUCA	0.151 ± 0.014	0.0249 ± 0.01
GGAGACCUAUGUAUACAACCUACUACCUCA [g2:g19:cont:t1A]	0.0765 ± 0.012	0.00649 ± 0.0034
GGAGACGAUACUAUAGUACCUACUACCUCA	0.193 ± 0.013	0.00438 ± 0.0021
GGAGACCAUACUUACAACCUACUACCUCA	0.0658 ± 0.012	0.00861 ± 0.0046
GGAGUGGAUUGUAUACAACCUACUACCUCA	0.151 ± 0.0098	0.00594 ± 0.0037
GGAGACGAUACUAUACAACUCUACUACCUCA	0.00377 ± 0.0022	0.00452 ± 0.0031
GGAGAGGAUACUAUACAACGUACUACCACA	0.0287 ± 0.0041	0.00287 ± 0.0018
GGAGACCAUUCUAUACUACCUACUACCUCA	0.111 ± 0.013	0.00741 ± 0.0044
GGAGACGAUAUAUACAACCUACUACCUCA	0.154 ± 0.011	0.00621 ± 0.0041
GGAGAGGAUACUAUACAACCUUCUACCACA	0.00472 ± 0.0023	0.00468 ± 0.0021
GGAGACCUAACUAUACAACAUACUACCUCA	0.0407 ± 0.0099	0.00659 ± 0.0046
GGAGAGGAUACUUUACAACCUACUACCACA	0.152 ± 0.015	0.0019 ± 0.0011
GGAGAGGAAACUAUACAACCUACUACCUCA	0.222 ± 0.026	0.00596 ± 0.0036
GGAGACCUUACUAUACAACCUACUACCUCCA	0.133 ± 0.014	0.00652 ± 0.0028
GGAGAGGAUACUGUACAACCUACUACCUCA	0.121 ± 0.012	0.0789 ± 0.029
GGAGACCUAUCAUAACAACCUACUACCUCA	0.0143 ± 0.0053	0.00531 ± 0.0037

Sequence	pre-steady-state target cleavage rate [1]	pre-steady-state target cleavage rate [2]
GGAGUGGAUUCUAUACAACCUACUACGUCA	0.0598 ± 0.0076	0.0027 ± 0.0024
GGAGUGGAUACUAUACAUCGUACUACCUCA	0.0624 ± 0.0061	0.0051 ± 0.0023
GGAGACCUAUGAGUACAACCUACUACCUCA	0.00674 ± 0.0022	0.00713 ± 0.004
GGAGACGAUACUAUACAAGCUACUACCUCA	0.269 ± 0.016	0.00854 ± 0.0028
GGAGUGGCAUACUAUACAACCUACUACCUCA	0.204 ± 0.015	0.101 ± 0.029
GGAGACGAUACCAUACAACCUACUACCUCA	0.236 ± 0.027	0.124 ± 0.045
GGAGACGAUACUAUUCAAGCUACUACCUCA	0.23 ± 0.015	0.00454 ± 0.002
GGAGUGGAUAGUAUACAACCUACUUCCUCA	0.0138 ± 0.0048	0.00264 ± 0.0019
GGAGACCCUACUAUACAACCUACUACCUCA	0.207 ± 0.021	0.153 ± 0.051
GGAGACCUAACAAUACAUCCUACUACCUCA	0.191 ± 0.031	0.00431 ± 0.0035
GGAGACGAUACUAUCAACCUACUACCUCA	0.14 ± 0.012	0.0106 ± 0.0051
GGAGAGGUUACUAAACAACCUACUACCUCA	0.142 ± 0.013	0.00353 ± 0.0034
GGAGAGGCAUACUAUACAACCUACUACCUCA	0.177 ± 0.014	0.0477 ± 0.017
GGAGAGGAUUGUAUACAACCUACUACCUCA	0.103 ± 0.0085	0.00676 ± 0.0048
GGAGUGGAUACUAUAGAACGUACUACCUCA	0.0156 ± 0.0021	0.00156 ± 0.0015
GGAGACCAUACGAUACAACCUACUACCUCA	0.255 ± 0.028	0.00769 ± 0.0035
GGAGUGGAUACUAUACAACCAUCUACCUCA	0.00432 ± 0.0024	0.00525 ± 0.0023
GGAGACGAUACUAUAGAACCUUCUACCUCA	0.00459 ± 0.0021	0.00285 ± 0.0016
GGAGACGAUACUAUACAACCUUCUACCACA	0.00864 ± 0.0028	0.00454 ± 0.0022
GGAGUGGAUACUAUACAACCUAGUACCUCA	0.0508 ± 0.0096	0.00414 ± 0.0012
GGAGUGGAUAGUAUACAACCUACUACCACA	0.0277 ± 0.0092	0.00327 ± 0.0018
GGAGACGAUACUAUACAACCUACUACCUUA	0.228 ± 0.027	0.224 ± 0.068
GGAGACGAUACUAUACAACCAUCUACCUCA	0.00466 ± 0.003	0.00359 ± 0.001
GGAGACCAUAGUAUACAACCUACUACCUCA	0.118 ± 0.012	0.022 ± 0.0084
GGAGACCAUACUAUACUACCUACUUCCUCA	0.0579 ± 0.011	0.00301 ± 0.0023
